Laboratory results taken from the supplement of paper PMC6555819.

What was measured:
Assay in all cases: PBM binding z-score (relative to random genomic background probes); higher = stronger binding; sequences stand for … in GC…GCGATTGACAGCGTAGAATGAAGG
[1] = system: FXR:RXRa (NR concentration 270 nM, RXRa partner concentration 90 nM)
In short: (§1)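 Regression normalization was applied to scanned fluorescence from custom Agilent 4×180K protein-binding microarrays. Before scanning, arrays were incubated 1 h with ligand-free nuclear receptor dimers, and binding was detected with antibodies against each partner (one per run). Binding z-scores use the random background probes as reference.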

[2] = system: LXRa:RXRa (NR concentration 270 nM, RXRa partner concentration 90 nM)
In short: as §1

[3] = system: LXRa homodimer (NR concentration 270 nM)
In short: as §1

[4] = system: LXRb:RXRa (NR concentration 270 nM, RXRa partner concentration 90 nM)
In short: as §1

[5] = system: LXRb homodimer (NR concentration 270 nM)
In short: as §1

[6] = system: PPARa:RXRa (NR concentration 270 nM, RXRa partner concentration 90 nM)
In short: as §1

[7] = system: PPARg:RXRa (NR concentration 180 nM, RXRa partner concentration 90 nM)
In short: as §1

[8] = system: PPARg:RXRa 270nM:90nM, anti-RXR (NR concentration 270 nM, RXRa partner concentration 90 nM)
In short: as §1

[9] = system: PPARg:RXRa 30nM:10nM, anti-RXR (NR concentration 30 nM, RXRa partner concentration 10 nM)
In short: as §1

[10] = system: PPARg:RXRa 90nM:30nM, anti-RXR (NR concentration 90 nM, RXRa partner concentration 30 nM)
In short: as §1

[11] = system: PPARg:RXRa DBDmut IVT, anti-RXR (DBD mutation: RXRa K156A/R161A, NR concentration 270 nM, RXRa partner concentration 90 nM)
In short: as §1

[12] = system: PPARg:RXRa IVT, anti-PPARg (NR concentration 270 nM, RXRa partner concentration 90 nM)
In short: as §1

[13] = system: PPARg DBDmut IVT, anti-PPARg (DBD mutation: PPARg1 K132A/R137A, NR concentration 270 nM)
In short: as §1

[14] = system: PPARg homodimer (NR concentration 180 nM)
In short: as §1

[15] = system: PXR:RXRa (NR concentration 270 nM, RXRa partner concentration 90 nM)
In short: as §1

[16] = system: PXR homodimer (NR concentration 270 nM)
In short: as §1

[17] = system: RARa:RXR (NR concentration 270 nM, RXRa partner concentration 90 nM)
In short: as §1

[18] = system: RARa homodimer (NR concentration 270 nM)
In short: as §1

[19] = system: RARb:RXRa (NR concentration 270 nM, RXRa partner concentration 90 nM)
In short: as §1

[20] = system: PPARg DBDmut:RXRa IVT, anti-PPARg (DBD mutation: PPARg1 K132A/R137A, NR concentration 270 nM, RXRa partner concentration 90 nM)
In short: as §1

Row | Sequence | PBM binding z-score [1] | PBM binding z-score [2] | PBM binding z-score [3] | PBM binding z-score [4] | PBM binding z-score [5] | PBM binding z-score [6] | PBM binding z-score [7] | PBM binding z-score [8] | PBM binding z-score [9] | PBM binding z-score [10] | PBM binding z-score [11] | PBM binding z-score [12] | PBM binding z-score [13] | PBM binding z-score [14] | PBM binding z-score [15] | PBM binding z-score [16] | PBM binding z-score [17] | PBM binding z-score [18] | PBM binding z-score [19] | PBM binding z-score [20]
1 | CGAACTAGGCCACCAGGACAGTGAAGAGGTTGGA | -0.158 | -0.638 | -0.662 | -0.868 | -0.94 | 1.98 | 3.12 | 2.28 | 0.382 | 1.23 | 6.89 | 6.5 | -0.0856 | -0.263 | -0.874 | -0.217 | -0.512 | -0.684 | 0.821 | 
2 | CGAACTAAGTCAAAGGACAGTGAAAGGCGACGTA | -0.166 | -0.175 | -0.153 | -0.345 | -0.704 | 1.52 | 2.74 | 4.16 | 1.7 | 3.85 | 0.998 | 1.31 | 0.266 | 0.434 | -0.186 | -0.123 | 0.156 | 0.0596 | 1.29 | 
3 | CGTCCAAGGTCAATGTTAGGTCAGTGAAAGCATT | 6.44 | 5.88 | 2.85 | 4.38 | 1.35 | 5.51 |  | 4.66 | 0.937 | 3.1 | 2.85 | 3.43 | -0.256 | 3.57 | 4.77 | 1.6 | 5.78 | 1.18 |  | -0.0958
4 | CGAACTAGGTCGAAGGACAGTGAAAGGCGACGTA | -0.0707 | -0.21 | -0.395 | -0.3 | -1.11 | 2.52 | 5.13 | 5.69 | 2.98 | 5.61 | 4.92 | 5.17 | -0.201 | 0.0184 | -0.467 | -0.851 | -0.0163 | -0.8 | 1.18 | 
